The target in this experiment is Genome polyprotein (Dengue virus type 2 (strain 16681-PDK53)) (UniProt P29991). Kind of experiment: flavivirus cap methylation enzyme inhibition – biochemical, confirmation dose response, primary screen (AID 588689). The settings on record: Dengue-2 NS5 methyltransferase capping enzyme assay, at 25 µM, stronger effect = higher value.
Where [1] appears, read: measured here: pilot screen replicate inhibition.

Here are results for 92 molecules from PubChem BioAssay AID588689 (Southern Research Specialized Biocontainment Screening …, 2011).

The structures appear in SMILES notation. Hit rate of the full screen: of about 340,000 compounds, about 1,000 (0.29%) were called active. No stated cut-off is given here; in the data, inconclusive means inhibition above about 29% without an active follow-up result; inactive means below that. The list is a sample of the results. Results with a measured potency or affinity are listed apart.

In the case of `CCN(CC)S(=O)(=O)c1ccc(N2CCOCC2)c(NC(=O)c2cc3ccccc3oc2=O)c1`, the inhibition (usually the change of the read-out against control, counted positive when it falls) is -2.2% (inactive).

As to `COC(CNC(=O)c1cnn2c(C)c(Cc3ccccc3)c(C)nc12)OC`, the inhibition is -1.46% (inactive). For `Cc1cc(NC(=O)CSc2nc3cc(Cl)ccc3o2)no1`, the inhibition was 1.78% (inactive). As for `COc1ccc(NC(=S)NN2C(C)CCCC2C)cc1` (stereo unspecified), the inhibition was -6.57% (inactive). `Cc1ccc(S(=O)(=O)N(C)CC(=O)N2CCCc3ccccc32)cc1`: the inhibition was 3.9% (inactive).

Regarding `COc1ccc(OC)c(S(=O)(=O)ON2C(=O)c3ccccc3C2=O)c1`, the inhibition is 12.6% (inactive).

For `Cc1ccc(S(=O)(=O)ON2C(=O)c3cccc4cccc(c34)C2=O)cc1`, the inhibition is 14.2% (inactive). Take `Cc1cc(C)c(C)c(S(=O)(=O)ON2C(=O)c3ccccc3C2=O)c1C`: the inhibition was -4.83% (inactive). The same measure, in the same setting: as for `Cc1ccc(S(=O)(=O)N2CCN(C(=O)CN3C(=O)c4ccccc4C3=O)CC2)c(C)c1`, the figure is -3.1% (inactive); as for `COC(=O)c1ccnc(SCC(=O)c2ccccc2)c1`, -7.25% (inactive); as for `Cc1cc(C)c(N2C(=O)C3C4CC(=O)C(c5ccccc54)C3C2=O)c(C)c1` (stereo unspecified), -3.14% (inactive). With `c1ccc(-c2nc3ccccc3c3nc4ccccc4n23)cc1`, the inhibition was 0.36% (inactive). The same measure, in the same setting: as for `On1c(-c2ccccc2)nc2ccccc21`, the figure is -0.77% (inactive).

Turning to `O=C(NCCN1CCOCC1)C1CC(=O)N(c2ccc(Cl)cc2)C1` (stereo unspecified), the inhibition is -16.7% (inactive).

Turning to `S=C(NCc1ccco1)Nc1ccc(Br)cn1`, the inhibition was -6.51% (inactive).

As for `Cc1ccccc1S(=O)(=O)N(CC(O)CN1CCCCC1)c1ccccc1` (stereo unspecified), the inhibition is -8.27% (inactive). On the same count and under the same terms, as for `CCOc1ccc(C(=O)Cc2cc(OC)c(OC)cc2[N+](=O)[O-])cc1`, the figure is -1.39% (inactive); as for `COc1cc(C(=O)N2CCN(c3ccccc3)CC2)c([N+](=O)[O-])cc1OC`, -3.88% (inactive); as for `COc1ccc(C(=Cc2cc(OC)c(OC)cc2[N+](=O)[O-])C(=O)O)cc1`, -1.59% (inactive). The same measure, in the same setting: as for `CCOc1ccc(N2C(=O)/C(=C\c3ccccc3OC)S(=O)(=O)C2c2cccc([N+](=O)[O-])c2)cc1` (stereo unspecified), the figure is -7.02% (inactive). On the same count and under the same terms, as for `CCOC(=O)C1CCCN(C(=O)c2cn(C)c(=O)c3cc(OC)c(OC)cc23)C1` (stereo unspecified), the figure is -5.65% (inactive).

Regarding `C#CCOCCOCCOCCNc1nc(N2CCOCC2)nc(N2CCN(C(=O)CCCCCCCCCCNC(=O)Cn3cc(CCCCCN)nn3)CC2)n1`, the inhibition is 9.92% (inactive). The same measure, in the same setting: as for `Cc1cc(Cl)ccc1OC(C)C(=O)N1CCCN(C(=O)C(C)Oc2ccc(Cl)cc2C)CC1` (stereo unspecified), the figure is -1.34% (inactive). Take `COc1ccc(C2(CNC(=O)CCC(=O)O)CCCC2)cc1OC`: the inhibition is -1.37% (inactive). Besides, the inhibition under setting [1] is -4.84%.

Take `Cc1[nH][nH]c(=O)c1C(c1ccc(-c2ccc(Cl)c(Cl)c2)o1)c1c(C)[nH][nH]c1=O`: the inhibition was 61.3% (inactive). The same measure, in the same setting: as for `O=C(O)c1ccc(-c2cccc(Cl)c2)o1`, the figure is -4.79% (inactive); as for `O=Cc1ccc(-c2ccc(F)cc2)o1`, -6.55% (inactive).

As to `Cc1[nH][nH]c(=O)c1C(c1ccc(-c2ccc(Cl)cc2)o1)c1c(C)[nH][nH]c1=O`, the inhibition was 21% (inactive). On the same count and under the same terms, as for `CCC(OC(=O)c1nsc(Cl)c1Cl)C(=O)NCC1CCCO1` (stereo unspecified), the figure is -4.98% (inactive); as for `CCCc1cc(=O)oc2cc(C)cc(OC(C)C(=O)NCc3cccnc3)c12` (stereo unspecified), -9.54% (inactive). On the same count and under the same terms, as for `NC(=O)Cn1c(O)c(N=NC(=O)CNC(=O)/C=C/c2ccccc2)c2ccccc21`, the figure is 3.88% (inactive); as for `CC(C)CC(COCc1cccc(Cl)c1)N1CCN(C(=O)c2cccc(C(F)(F)F)c2)CCC1=O` (stereo unspecified), 0.79% (inactive); as for `CCOc1ccccc1CN1CCNC(=O)C1CC(=O)NC1CCCCCC1` (stereo unspecified), 7.85% (inactive). `CC(C)CCn1c(SCC(=O)Nc2ccccc2C(F)(F)F)nc2nccnc2c1=O`: the inhibition was -2.66% (inactive).

For the molecule `CCOC(=O)C1CCN(S(=O)(=O)c2ccc(CNC(=O)c3ccccc3)s2)CC1`, the inhibition was -13.1% (inactive). Consider `COC(=O)Nc1ccc(S(=O)(=O)N2CCCC(C(=O)N3CC(C)OC(C)C3)C2)cc1` (stereo unspecified), for which the inhibition is -5.54% (inactive).

Consider `O=C(CSc1nnc2ccc(-c3ccccn3)nn12)Nc1ccc(F)cc1`, for which the inhibition was 2.75% (inactive). Regarding `C[C@@H]1CN(C(=O)c2cc(COc3cccc(C(F)(F)F)c3)on2)C[C@H](C)O1`, the inhibition was -9.08% (inactive).

For the molecule `COc1ccccc1C(=O)Nc1ccnn1C1CCN(Cc2cn(C)c3ccccc23)CC1`, the inhibition is -3.88% (inactive). On to `CCC(CC)=NNc1ccc([N+](=O)[O-])cc1[N+](=O)[O-]`, for which the inhibition was -0.89% (inactive). For `C/C(CCC(=O)O)=N/Nc1ccc([N+](=O)[O-])cc1[N+](=O)[O-]`, the inhibition was -3.25% (inactive). Still for that read-out and setting: as for `Cc1ccc(CN2CCN(CC(=O)NC(C)CCc3ccccc3)C2=O)cc1` (stereo unspecified), the figure is -4.17% (inactive). Consider `CCCc1cc(=O)c2ccc(OCC(C)=O)cc2o1`, for which the inhibition was -9.24% (inactive). The same measure, in the same setting: as for `CC(C)N(CCNS(=O)(=O)c1ccc(Cl)cc1)C(C)C`, the figure is 0.97% (inactive). `COCCC(=O)NNS(=O)(=O)c1ccc(Cl)cc1`: the inhibition was 5.47% (inactive). In the case of `CCOc1ccc(NC(=O)c2ccc(S(=O)(=O)N3CCOCC3)cc2)cc1`, the inhibition was 1.78% (inactive). Still for that read-out and setting: as for `CN1C(=O)C2C3c4ccccc4C(c4ccccc43)[C@@H]2C1=O` (stereo partly specified), the figure is -1.31% (inactive); as for `CC(C(=O)O)N1C(=O)C2C3c4ccccc4C(c4ccccc43)[C@@H]2C1=O` (stereo partly specified), -2.61% (inactive). Still for that read-out and setting: as for `CCC(C(=O)O)P(=O)(c1ccc(Cl)cc1)c1ccc(Cl)cc1` (stereo unspecified), the figure is -8.59% (inactive); as for `COC1=CC(=O)C(OC)=C(OC)C1=O`, 6.99% (inactive). For the molecule `CCCCCSc1nncc(=O)[nH]1`, the inhibition was 4.01% (inactive). Take `COc1ccc(-c2cccc(NC(=O)c3cccs3)c2)nn1`: the inhibition is -3.63% (inactive). For `O=C(CSc1nc2ccccc2s1)Nc1cc(S(=O)(=O)N2CCOCC2)ccc1Cl`, the inhibition is -0.74% (inactive). The same measure, in the same setting: as for `O=C1SCC(c2ccc(Cl)cc2Cl)=NN1Cc1nnc(-c2ccccc2)o1`, the figure is -1.48% (inactive); as for `O=c1[nH]cnc2c1sc1nc(-c3ccccc3)c3c(c12)CCCC3`, -9.17% (inactive); as for `O=C(O)CSc1ncnc2c1sc1nc(-c3ccccc3)c3c(c12)CCC3`, 22.7% (inactive).

Regarding `CCN(CC)c1ccc(S(=O)(=O)N2CCOCC2)cc1NC(=O)CSC(=S)N1CCCC1`, the inhibition was -4.86% (inactive). In the case of `COCCN(C(=O)CSc1nnc(-c2cccc(Cl)c2)n1N)c1c(N)n(CC(C)C)c(=O)[nH]c1=O`, the inhibition is -1.15% (inactive). `C/C=N\NC(=O)CNC(=O)CNC(=O)c1ccccc1`: the inhibition is -9.83% (inactive). As to `Oc1ccc(CNC2CCCCC2)cc1`, the inhibition is -4.06% (inactive). The same measure, in the same setting: as for `Oc1ccc(Cl)cc1CNC1CCCCC1`, the figure is -11.2% (inactive); as for `CC(=O)NCCNC(=O)c1oc2ccccc2c1CSc1ncn[nH]1`, 0% (inactive).

Consider `Cc1cc(C)nc(N/N=C/c2ccccc2OCC(=O)O)n1`, for which the inhibition was 0% (inactive). Same read-out and setting: as for `COc1cccc(N=Cc2nc(-c3ccccc3)oc2OC(C)=O)c1`, the figure is -7.76% (inactive); as for `COc1ccc(N=Cc2nc(-c3ccccc3)oc2OC(C)=O)cc1`, -15.3% (inactive); as for `O=C1c2ccccc2C(=O)N1c1ccccc1`, -3.62% (inactive). The same measure, in the same setting: as for `COc1ccc(-c2noc(-c3ccccc3C(=O)NCc3ccco3)n2)cc1OC`, the figure is -1.61% (inactive); as for `CCOC(=O)N1CCN(C(=O)/C=C/c2ccc(OC)c(OC)c2)CC1`, -5.82% (inactive). Regarding `COc1ccccc1/C=c1\sc2nc(-c3ccccc3OC)nn2c1=O`, the inhibition was 5.01% (inactive). Further, the inhibition under setting [1] was found to be 1.52%.

`CCOc1ccccc1/C=c1\sc2ncnn2c1=O`: the inhibition was 3.42% (inactive). As to `COc1ccccc1/C=c1\sc2nc(-c3ccco3)nn2c1=O`, the inhibition was 20.1% (inactive).

As for `COc1ccccc1/C=C/C=c1\sc2nc(=O)c(Cc3ccccc3)nn2c1=O`, the inhibition is -9.19% (inactive).

`Cc1cccc(NS(=O)(=O)c2ccc(NS(=O)(=O)c3cccs3)cc2)c1`: the inhibition is 13.3% (inactive).

Turning to `N#C/C=C/N1CCC(Cc2ccccc2)CC1`, the inhibition was -4.96% (inactive).

With `N#CCCN(C(=O)COC(=O)Cc1ccc(Br)cc1)c1ccccc1`, the inhibition was -13.2% (inactive). With `CC(C)c1[nH]c(=O)c(C#N)c2c1CSC(C)(C)C2`, the inhibition is -6.61% (inactive).

As to `COc1ccc(C(CCN2CCOCC2)c2c(O)cc(OC)cc2OC)cc1` (stereo unspecified), the inhibition was -0.7% (inactive). For `OCc1ccccc1CNCc1ccccc1`, the inhibition is -5.52% (inactive). Regarding `Oc1ccccc1CNCc1ccccc1`, the inhibition was -2.38% (inactive). In the case of `CSc1ncccc1C(=O)OCc1cccc([N+](=O)[O-])c1`, the inhibition was 0% (inactive). For `COc1ccc(NC(=O)N(C)C[C@@H]2OCc3cnnn3CCCC(=O)N([C@H](C)CO)C[C@H]2C)cc1`, the inhibition is 0.55% (inactive). Still for that read-out and setting: as for `Cc1ccc(C(=O)Nc2ccc3cn[nH]c3c2)cc1S(=O)(=O)N1CCOCC1`, the figure is -0.88% (inactive); as for `CC(C)c1cc(=O)oc2c3c4c(cc12)CCCN4CCC3`, 0% (inactive). Still for that read-out and setting: as for `O=c1oc2c3c4c(cc2c2c1CCC2)OCCN4CCC3`, the figure is 24.7% (inactive). As to `N/C(=N\OC(=O)CCC1CCCCC1)c1cccc([N+](=O)[O-])c1`, the inhibition was -1.88% (inactive). For the same molecule, the inhibition under setting [1] turned out to be 1.82%.

Consider `O=C(CSc1ccccc1)N1CCN(S(=O)(=O)c2ccccc2F)CC1`, for which the inhibition was 3.25% (inactive). In the case of `C=CCn1c(NC(=O)c2ccc(Br)o2)c(S(=O)(=O)c2ccccc2)c2nc3ccccc3nc21`, the inhibition was -4.19% (inactive). For the molecule `CCCCn1c(NC(=O)c2ccco2)c(S(=O)(=O)c2ccc(C)cc2)c2nc3ccccc3nc21`, the inhibition is -64.2% (inactive). The same measure, in the same setting: as for `OCCC1CN(Cc2cnn(-c3ccccc3Cl)c2)CCN1Cc1ccsc1` (stereo unspecified), the figure is -2.26% (inactive); as for `CC(C)N(C(=O)[C@H]1C[C@H](CC(=O)NCCN2CCOCC2)C(=O)N2CCc3c([nH]c4cc(-c5ccco5)ccc34)[C@]12C)C(C)C`, -6.51% (inactive).

`Cc1nn(-c2ccccc2)c(C)c1-c1ccccc1O`: the inhibition was -5.22% (inactive). Moreover, the inhibition under setting [1] is -6.7%. As for `Cc1cccc(C2c3c(n(C)c(=O)n(C)c3=O)N=C3c4ccccc4C(=O)C32)c1` (stereo unspecified), the inhibition is 2.3% (inactive).
